NIH3T3 tox: NIH 3T3 cell cytotoxicity; NIH 3T3 viability, CellTiter-Glo ATP luminescence, 48-72 h; Potency, µM (series often up to 96.7 µM), for inactives: at the top dose activity change, negative = cytotoxicity, usual class: inhibitors; actives 4.3% (n = 94,000); note: nearly all actives have a fitted effect of over 55% in size
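Cytotoxicity was measured by CellTiter-Glo ATP luminescence after 48 or 72 h compound exposure at 37 °C. Mouse NIH 3T3 fibroblasts were seeded at 400 cells/well and dosed by 23 nL pin transfer.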
FLuc inh: blocks purified firefly luciferase enzyme activity; P08659; actives 2.5% (n = 76,000); Potency, µM (top dose mostly 115 µM), actives largely listed as inhibitors; purified P. pyralis luciferase, luminescence, biochemical; AID 1347043; note: nearly all actives have a fitted effect of over 65% in size
Target sequence (P08659 whole entry, looked up): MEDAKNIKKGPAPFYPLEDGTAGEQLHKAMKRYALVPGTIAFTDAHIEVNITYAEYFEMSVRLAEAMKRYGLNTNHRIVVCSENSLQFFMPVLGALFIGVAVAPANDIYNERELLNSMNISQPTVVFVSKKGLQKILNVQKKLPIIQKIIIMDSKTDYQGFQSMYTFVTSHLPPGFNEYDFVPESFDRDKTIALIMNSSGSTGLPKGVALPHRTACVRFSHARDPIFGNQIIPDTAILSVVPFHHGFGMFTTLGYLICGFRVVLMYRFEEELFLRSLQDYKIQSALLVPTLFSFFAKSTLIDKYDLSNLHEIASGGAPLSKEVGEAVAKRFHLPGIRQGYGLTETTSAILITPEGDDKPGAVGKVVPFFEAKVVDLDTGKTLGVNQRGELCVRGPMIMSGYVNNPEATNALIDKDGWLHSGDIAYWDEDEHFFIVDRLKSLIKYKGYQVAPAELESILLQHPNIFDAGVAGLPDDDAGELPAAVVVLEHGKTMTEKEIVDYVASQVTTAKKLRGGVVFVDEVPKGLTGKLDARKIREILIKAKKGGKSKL
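Luminescence read by CCD imager after adding enzyme (10nM final) to wells holding compound, titrated in qHTS. Substrates 10uM each D-luciferin and ATP; buffer 50mM Tris acetate pH 7.5, 10mM Mg acetate, Tween-20, BSA.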
hNpr1 antagonist: antagonists of human natriuretic peptide receptor Npr1; P16066; HEK293 hNpr1 GloSensor cGMP, ANP-stimulated luminescence; Potency, µM (highest dose often 46.3 µM), without a hit: at the highest dose activity change, negative = inhibition, actives largely listed as inhibitors; actives 1.6% (n = 76,000); calls by dose curve; note: nearly all actives have a fitted effect of over 60% in size
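HEK293 cells stably expressing human Npr1 and cGMP GloSensor pGS-40F, loaded 2 h with 2% GloSensor reagent, given compound 30 min at room temperature. Luminescence read before and 20 min after 0.1 nM hNppA.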
HEK293 tox: HEK 293 cell cytotoxicity; HEK 293 viability, ATP luminescence (CellTiter-Glo), 48-72 h; actives 6.6% (n = 94,000); Potency, µM (doses to about 115 µM), for inactives: at the top dose activity change, negative = cytotoxicity, actives largely listed as inhibitors; note: nearly all actives have a fitted effect of over 60% in size
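250 HEK 293 cells/well; compound by pintool; incubated 48 or 72 hr at 37 degree Celsius; CellTiter-Glo added, 10 min RT, luminescence imaged.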
An asterisk follows results filed as active; i = inactive; ? = inconclusive; . = not tested or not shown; [ ] = dose if it differs, or a comment. Most compounds without a hit are left out; they make up all but 11% or so of the library. Unless noted, calls come from the whole dose curve; as a rule, active = well fitted curve in the direction sought with a large enough effect; inconclusive = small, poorly fitted or top-dose-only effect, or another doubt; inactive = no such curve, though single readings can be large; an effect the other way counts as inactive or inconclusive. % is set by controls: 0 for no effect and ±100 for the full control effect; potency is the fitted concentration of half-maximal effect.

SMILES	NIH3T3 tox	FLuc inh	hNpr1 antagonist	HEK293 tox
CN(Cc1ccccc1C(F)(F)F)C(=O)Nc1ccc(Cl)cc1	35.5µM*	i	-19.4%[70.6 µM]	?
O=C(NCc1cccc(C(F)(F)F)c1)c1ccc2nnc(-c3cc(C(F)(F)F)cc(C(F)(F)F)c3)n2c1	20µM*	.	.	14.1µM*
COCc1ncc(C)n1CC1CCCN(Cc2cccnc2)C1 (stereo unspecified)	1.1%	.	.	2.0%
O=C(c1ccc(C(F)(F)F)cc1)N1CCC(C(=O)N2CCC(c3nc4ccncc4[nH]3)C2)CC1 (stereo unspecified)	-21.7%	.	.	-11.9%
O=C(NCc1ccccc1)c1ccc(-c2cccc3c2CCNC3)o1	?	?	0.6%	?
CCOC(=O)c1ccc(NC(=O)Cn2c(N3CCN(c4ccccc4)CC3)nc(C)cc2=O)cc1	31.6µM*	i	-18.2%	39.8µM*
Cc1ccc(NC(=O)N2CCc3c(C(=O)NC(C)C)cccc32)cc1	?	0.316µM*	0.562µM*	?
O=C(NCCC1CCN(C(=O)Nc2ccccc2)CC1)c1cccs1	-3.3%	i	-2.5%	-7.8%
CCc1ccc(NC(=O)c2ccc3c(c2)N(CC)C2CCCCCN2C3=O)cc1 (stereo unspecified)	28.2µM*	?	-9.4%	17.8µM*
Cc1cnc(C(=O)N2Cc3ccccc3OC3(CCN(C(C)C)CC3)C2)cn1	-14.0%	.	.	i
COc1ccc2nc3n(c2c1)[C@@H](CNCc1ccc(C(=O)O)cc1)COC3	-2.8%[138 µM]	i	3.6%[70.6 µM]	i
Cc1ncc2n1C(=O)N(C1CCN(Cc3ccc(N(C)C)cc3)CC1)C2	-27.3%	i	0.0%	?
COc1ccc(-c2noc(CC3CCN(C(=O)c4cc(OC)cc(OC)c4)CC3)n2)cc1	?	i	?	35.5µM*
O=C(NC[C@H]1Cn2c(-c3ccc(Cl)cc3)cnc2CO1)Nc1ccccc1	?	i	?	63.1µM*
CCC1Oc2ccc(NC(=O)c3ccc([N+](=O)[O-])cc3)cc2CN(Cc2ccccc2)C1=O (stereo unspecified)	-23.6%	i	-4.3%	-18.6%
c1coc(CN2CC(Oc3ccc(-c4noc(-c5ccncc5)n4)cc3)C2)c1	?	3.98µM*	11.2µM*	17.8µM*
CN(Cc1ccccc1)Cc1cc(C[C@@H]2C[C@H](NC(=O)C3CCC3)C2(C)C)no1	?	i	?	35.5µM*
CN(C)C[C@@H]1CN(Cc2ccccc2)C[C@H]1NC(=O)C1CC1	-2.2%	.	.	i
COc1ccc(CCC(=O)N2c3ccccc3CC2c2nc(C3CC3)no2)cc1 (stereo unspecified)	?	i	-15.9%	?
COc1ccccc1-c1nc(C(=O)NCCc2ccc(Cl)cc2)n2ccncc12	28.2µM*	.	.	?
Cc1nn(-c2ccccc2)c(C)c1[C@@H]1C=C[C@@H](NC(=O)CCCC(=O)O)C1	i	i	5.8%[70.6 µM]	i
Cc1ccsc1CN1CCCCCCN(C)C(=O)[C@@H]2CCC[C@@H]21	?	i	-2.1%	?
CCCn1nccc1C(=O)N1CCCC(c2[nH]ncc2Cc2ccccc2)C1 (stereo unspecified)	?	i	-25.1%	50.1µM*
CN(C)Cc1ccc(-c2cc3c(ccn3Cc3ccncc3)c(N3CCOCC3)n2)cc1	?	i	-1.2%[70.6 µM]	100µM*
C[C@H]1[C@@H]2[C@@H](O)C([C@H](C)C(=O)N(C)Cc3cccnc3)CC[C@@]2(C)CC[C@@H]1NC(=O)C1CCCCC1 (stereo partly specified)	?	i	7.2%	-6.3%
SMILES	NIH3T3 tox	FLuc inh	hNpr1 antagonist	HEK293 tox
Cc1ccc(C(=O)NC2CCN(c3nccc(Nc4ccccc4Cl)n3)CC2)cc1	-2.4%	.	.	1.3%
CC(=O)N1CC2(CCN(CC3CC3)C2)Cc2ccccc21 (stereo unspecified)	-9.3%[138 µM]	.	.	-6.9%[172 µM]
COc1ccc(OCC2CC3(CCCCC3)CN2C(=O)Cc2cccc(F)c2)cc1 (stereo unspecified)	39.8µM*	.	.	39.8µM*
O=C(c1cccc(Cl)c1)N1CCCC(C(=O)N2CCCC(c3nc4ncccc4[nH]3)C2)C1 (stereo unspecified)	-23.9%	.	.	-9.8%
C#CCNC(=O)C[C@@H]1C[C@@H](C(C)C)[C@H](CNS(=O)(=O)c2cccc(C#N)c2)C=C1C	?	i	-13.6%[70.6 µM]	?
O=C(NC1CCN(c2cc(-c3cccs3)[nH]n2)C1)c1ccccc1 (stereo unspecified)	-26.2%	i	2.5%	?
Cc1cc(-c2nc3ccncc3[nH]2)c(C)o1	?	44.7µM*	0.0%[70.6 µM]	?
COc1cc(CNCCc2ccccc2C)ccc1OCC(O)CN1CCOCC1 (stereo unspecified)	-28.9%	i	-1.3%	-25.6%
CC(C)c1cccc(NC(=O)CN2C(=O)C(c3ccccc3)=NC23CCCC3)c1	?	i	?	35.5µM*
CN(C)C[C@@H]1CN(Cc2ccccn2)C[C@H]1NS(=O)(=O)Cc1ccccc1	2.5%	i	2.2%	-0.7%
COc1ccc(CNC(=O)C2CCN(c3nccc(Nc4ccc(C)cc4)n3)CC2)cc1	28.2µM*	.	.	?
O=C(c1ccn[nH]1)N1CCCCC1c1nc(CCOCC2CCCC2)no1 (stereo unspecified)	?	i	35.5µM*	?
COc1ccc(-c2nccc3c(=O)cc(-c4cccnc4)oc23)cc1OC	22.4µM*	i	-0.1%[70.6 µM]	-7.4%[172 µM]
O=c1cc(-c2ccccn2)oc2c(NCc3ccc(F)cc3)nccc12	-19.1%[138 µM]	i	0.0%[70.6 µM]	?
Cc1ccc(-c2nnc3ccc(N(C)CCN(C)C)nn23)nc1	?	i	0.7%[70.6 µM]	-0.8%[172 µM]
O=c1ccc(-c2cc(-c3cccc(N4CCOCC4)c3)cn3cncc23)c[nH]1	?	i	-2.3%[70.6 µM]	-16.1%[172 µM]
Cc1cc(=O)n(CC(=O)NCc2ccc(F)cc2)c(N2CCc3ccccc3C2)n1	?	i	-25.0%	44.7µM*
O=C(NCCc1ccc(Cl)cc1)c1ccc2nnc(-c3ccc(OC(F)(F)F)cc3)n2c1	-22.0%	.	.	79.4µM*
CN(C)c1ccc(CN2CCC3(CC2)COc2ccccc2C(=O)N3)cc1	22.4µM*	i	7.4%	?
O=C(c1ccoc1)N1CCCCCC1c1nc(C2CC2)no1 (stereo unspecified)	-9.9%	.	.	1.7%
O=C(Cc1ccsc1)N1CC(Oc2ccccc2-c2nc(-c3ccccc3)no2)C1	35.5µM*	?	-1.0%	?
COc1ccc(NC(=O)c2nc3sccn3c2-c2ccc(OC)cc2)cc1	-20.9%	.	.	?
O=C(NCCc1ccc(Cl)cc1)c1cc(-c2cccs2)c2cccn2n1	?	.	.	44.7µM*
COCCc1noc(-c2nc(-c3ccc(OC)cc3)no2)n1	-11.1%	?	-17.2%	?
O=C(NCCc1ccc(Cl)cc1)c1ccc2nnc(-c3cc(C(F)(F)F)cc(C(F)(F)F)c3)n2c1	25.1µM*	.	.	20µM*
C[S+](=O)([O-])NCc1nnc2n1C(C(=O)NC1CCCCCC1)CC2 (stereo unspecified)	-15.6%[174 µM]	.	.	-17.3%[230 µM]
